Test results as given in PubChem BioAssay AID1159580 (chemical genetic matrix, 2015).
“And” between values parts separate entries of the source, which are not always exact repeats. Equal values may be shown once. Screen size: about 5,500 compounds; about 2,000 (36%) were called active. Not shown: some 18% with an inconclusive outcome. No stated cut-off is given here; in the data, active means normalized growth mostly below about 0.91 (no sharp cut-off); inconclusive means no clear call, values can overlap the other calls; inactive means mostly above about 0.92. This is one part of the list.

Test: chemical genetic growth profiling, strain panel (AID 1159580);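 further: tested at 20 µM; growth read once vehicle control cultures reached saturation at 30 °C; 1 = growth at the plate median or of vehicle wells; lower values mean less growth of the strain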
Conditions: growth OD

Measured: normalized growth

CCN(CC)CCCC(C)Nc1ccnc2cc(Cl)ccc12 (stereo not drawn)
inactive: S. cerevisiae deletion strains, locus YJR075W, strain HOC1, hits give low values 1.03 and 1.01 | S. cerevisiae deletion strains, locus YKL009W, strain mrt4, hits give low values 1.03 | S. cerevisiae deletion strains, locus YKL068W, hits give low values 1.01 | S. cerevisiae deletion strains, locus YKL085W, strain MDH1 (second series), hits give low values 0.998 | S. cerevisiae deletion strains, locus YKL085W, strain MDH1, hits give low values 0.998 | S. cerevisiae deletion strains, locus YKL160W, strain elf1, hits give low values 1.03 | S. cerevisiae deletion strains, locus YKR001C, strain vps1, hits give low values 1.01 | S. cerevisiae deletion strains, locus YKR026C, strain gcn3, hits give low values 1.03 | S. cerevisiae deletion strains, locus YKR091W, strain srl3, hits give low values 1.02 | S. cerevisiae deletion strains, locus YLL001W, strain dnm1, hits give low values 1.02 | S. cerevisiae deletion strains, locus YLL026W, hits give low values 1.01 | S. cerevisiae deletion strains, locus YLL041C, strain sdh2, hits give low values 1.02 | S. cerevisiae deletion strains, locus YLR027C, strain aat2, hits give low values 1.01 | S. cerevisiae deletion strains, locus YLR039C, strain RIC1, hits give low values 1.04 | S. cerevisiae deletion strains, locus YLR058C, strain SHM2, hits give low values 1.03 | S. cerevisiae deletion strains, locus YLR102C, strain apc9, hits give low values 1 | S. cerevisiae deletion strains, locus YLR113W, strain HOG1, hits give low values 0.947 | S. cerevisiae deletion strains, locus YLR221C, strain rsa3, hits give low values 1.03 | S. cerevisiae deletion strains, locus YLR258W, strain gsy2, hits give low values 1.01 | S. cerevisiae deletion strains, locus YLR262C, strain YPT6 (second series), hits give low values 1.01 | S. cerevisiae deletion strains, locus YLR262C, strain YPT6, hits give low values 1.01 | S. cerevisiae deletion strains, locus YLR268W, strain sec22, hits give low values 0.998 | S. cerevisiae deletion strains, locus YLR320W, strain mms22, hits give low values 1.01 | S. cerevisiae deletion strains, locus YLR330W, strain CHS5, hits give low values 1.02 | S. cerevisiae deletion strains, locus YLR342W, strain FKS1 (second series), hits give low values 1.03 | S. cerevisiae deletion strains, locus YLR342W, strain FKS1, hits give low values 1.03 | S. cerevisiae deletion strains, locus YLR357W, strain rsc2, hits give low values 1.05 | S. cerevisiae deletion strains, locus YLR370C, strain arc18, hits give low values 1.02 | S. cerevisiae deletion strains, locus YLR371W, strain rom2, hits give low values 1.02 | S. cerevisiae deletion strains, locus YLR384C, strain iki3, hits give low values 1.03 | S. cerevisiae deletion strains, locus YLR418C, strain cdc73, hits give low values 1.07 | S. cerevisiae deletion strains, locus YML016C, strain PPZ1, hits give low values 1.01 | S. cerevisiae deletion strains, locus YML032C, strain rad52, hits give low values 0.996 | S. cerevisiae deletion strains, locus YML120C, strain ndi1, hits give low values 1.01 | S. cerevisiae deletion strains, locus YML124C, strain tub3, hits give low values 1 | S. cerevisiae deletion strains, locus YMR058W, strain fet3, hits give low values 1 | S. cerevisiae deletion strains, locus YMR078C, strain ctf18, hits give low values 1.02 | S. cerevisiae deletion strains, locus YMR125W, strain sto1, hits give low values 1.03 | S. cerevisiae deletion strains, locus YMR129W, hits give low values 1.02 | S. cerevisiae deletion strains, locus YMR205C, strain PFK2, hits give low values 1.04 | S. cerevisiae deletion strains, locus YMR223W, strain ubp8, hits give low values 1.03 | S. cerevisiae deletion strains, locus YMR231W, strain pep5, hits give low values 1.02 | S. cerevisiae deletion strains, locus YMR307W, strain GAS1, hits give low values 1.04 | S. cerevisiae deletion strains, locus YNL067W, strain RPL9B, hits give low values 1.03 | S. cerevisiae deletion strains, locus YNL071W, strain lat1, hits give low values 1 | S. cerevisiae deletion strains, locus YNL128W, strain TEP1, hits give low values 1.04 | S. cerevisiae deletion strains, locus YNL153C, strain GIM3, hits give low values 1.04 | S. cerevisiae deletion strains, locus YNL175C, strain NOP13, hits give low values 1.01 | S. cerevisiae deletion strains, locus YNL183C, strain NPR1, hits give low values 0.918 | S. cerevisiae deletion strains, locus YNL197C, strain WHI3, hits give low values 0.99 | S. cerevisiae deletion strains, locus YNL209W, strain ssb2, hits give low values 1.01 | S. cerevisiae deletion strains, locus YNL224C, strain SQS1, hits give low values 1 | S. cerevisiae deletion strains, locus YNL233W, strain BNI4, hits give low values 1.03 | S. cerevisiae deletion strains, locus YNL248C, strain rpa49, hits give low values 1.04 | S. cerevisiae deletion strains, locus YNL250W, strain rad50, hits give low values 1.02 | S. cerevisiae deletion strains, locus YNL271C, strain bni1, hits give low values 1.01 | S. cerevisiae deletion strains, locus YNL298W, strain CLA4, hits give low values 1.01 | S. cerevisiae deletion strains, locus YNL307C, strain MCK1, hits give low values 1.02 | S. cerevisiae deletion strains, locus YNL322C, strain KRE1 (second series), hits give low values 1.05 | S. cerevisiae deletion strains, locus YNR049C, strain mso1, hits give low values 1.02 | S. cerevisiae deletion strains, locus YNR052C, strain pop2, hits give low values 1.01 | S. cerevisiae deletion strains, locus YOL006C, strain TOP1, hits give low values 1.14 | S. cerevisiae deletion strains, locus YOL012C, strain htz1 2.16 | S. cerevisiae deletion strains, locus YOL147C, strain pex11, hits give low values 1 | S. cerevisiae deletion strains, locus YOR001W, strain rrp6, hits give low values 1.03 | S. cerevisiae deletion strains, locus YOR061W, strain CKA2, hits give low values 1.01 | S. cerevisiae deletion strains, locus YOR069W, strain VPS5, hits give low values 1.01 | S. cerevisiae deletion strains, locus YOR070C, strain gyp1, hits give low values 1.02 | S. cerevisiae deletion strains, locus YOR080W, strain dia2, hits give low values 1.06 | S. cerevisiae deletion strains, locus YOR083W, strain WHI5 (second series), hits give low values 0.986 | S. cerevisiae deletion strains, locus YOR083W, strain WHI5, hits give low values 1.02 | S. cerevisiae deletion strains, locus YOR106W, strain vam3, hits give low values 1.03 | S. cerevisiae deletion strains, locus YOR136W, strain idh2, hits give low values 1.01 | S. cerevisiae deletion strains, locus YOR144C, strain elg1, hits give low values 0.993 | S. cerevisiae deletion strains, locus YOR184W, strain ser1, hits give low values 1.03 | S. cerevisiae deletion strains, locus YOR231W, strain MKK1, hits give low values 0.953 | S. cerevisiae deletion strains, locus YOR265W, strain rbl2, hits give low values 1.02 | S. cerevisiae deletion strains, locus YOR270C, strain vph1, hits give low values 1.01 | S. cerevisiae deletion strains, locus YOR290C, strain snf2, hits give low values 1.01 | S. cerevisiae deletion strains, locus YOR316C, strain cot1, hits give low values 1.01 | S. cerevisiae deletion strains, locus YPL051W, strain arl3, hits give low values 1.02 | S. cerevisiae deletion strains, locus YPL055C, strain LGE1, hits give low values 1.03 and 1.01 | S. cerevisiae deletion strains, locus YPL078C, strain atp4, hits give low values 1.02 | S. cerevisiae deletion strains, locus YPL106C, strain sse1, hits give low values 1.05 | S. cerevisiae deletion strains, locus YPL240C, strain hsp82, hits give low values 1.02 | S. cerevisiae deletion strains, locus YPL241C, strain CIN2, hits give low values 1.01 | S. cerevisiae deletion strains, locus YPL256C, strain CLN2, hits give low values 0.945 | S. cerevisiae deletion strains, locus YPR119W, strain clb2, hits give low values 1.01 | S. cerevisiae deletion strains, locus YPR141C, strain kar3, hits give low values 1.01 | S. cerevisiae deletion strains, locus YPR163C, strain tif3, hits give low values 0.999 | S. cerevisiae deletion strains, locus YPR167C, strain met16, hits give low values 1.01 | S. cerevisiae deletion strains, strain wtn01, hits give low values 1.03 | S. cerevisiae strains, strain wild type, hits give low values 1.01
